NPSR antag: qHTS Assay for Antagonists of the Neuropeptide S Receptor: cAMP Signal Transduction; Potency, µM (series often up to 38.3 µM), usual class: inhibitors; actives 1% (n = 220,000); Q6W5P4; CHO-NPSR cells, cAMP TR-FRET, antagonist mode; further: nearly all actives have a fitted effect of over 50% in size
Target sequence (Q6W5P4 whole entry, looked up): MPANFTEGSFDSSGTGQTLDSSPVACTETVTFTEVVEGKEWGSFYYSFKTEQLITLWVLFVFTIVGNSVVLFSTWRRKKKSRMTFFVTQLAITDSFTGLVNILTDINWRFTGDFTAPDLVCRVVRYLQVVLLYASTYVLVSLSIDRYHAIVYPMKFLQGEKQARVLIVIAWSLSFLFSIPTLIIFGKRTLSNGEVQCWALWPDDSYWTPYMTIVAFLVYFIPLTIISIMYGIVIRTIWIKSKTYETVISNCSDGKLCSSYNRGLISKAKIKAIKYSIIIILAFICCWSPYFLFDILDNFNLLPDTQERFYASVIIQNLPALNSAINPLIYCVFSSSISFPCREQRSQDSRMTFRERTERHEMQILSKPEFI
IMPase inh: qHTS Assay for Identifying the Cell-Membrane Permeable IMPase Inhibitors | AID 901, 2007 | 120,000 tested, under 10 active | CHO-M1 cells, IP1 accumulation, HTRF TR-FRET ratio | inhibition (IP1 accumulation), % at 46.1 µM | Inositol monophosphatase 1 (Rattus norvegicus), P97697; active means well fitted curve in the direction sought with a large enough effect in the signal ratio, not every such curve was filed as active; inconclusive means small, poorly fitted or top-dose-only effect, or a change in a side signal; inactive means no such curve, though single readings can be large or run the other way; the % refers to the signal ratio;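 further: cells stimulated with carbachol in lithium chloride buffer; higher means more IMPase inhibition seen as more IP1 and lower FRET ratio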
Target sequence (P97697 whole entry, looked up): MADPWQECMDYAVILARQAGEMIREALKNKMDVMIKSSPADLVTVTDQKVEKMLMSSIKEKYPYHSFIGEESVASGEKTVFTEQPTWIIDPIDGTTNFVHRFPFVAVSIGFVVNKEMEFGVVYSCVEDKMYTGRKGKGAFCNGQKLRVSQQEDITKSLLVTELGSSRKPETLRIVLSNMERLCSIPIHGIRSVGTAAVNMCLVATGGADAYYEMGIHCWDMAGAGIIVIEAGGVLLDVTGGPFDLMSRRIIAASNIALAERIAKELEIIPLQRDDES
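Elevated IP1 in lysates lowers TR-FRET signal (665/620 ratio and 620 channel reported). Cells were CHO-M1, given carbachol (50 uM as added) plus 50mM LiCl, pH 7.4, 30 min, 37C; compounds titrated up to 46 uM; AC50 by Hill equation.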
HTT cytoprotect: qHTS Multiplex Assay to Identify Dual Action Probes in a Cell Model of Huntington: Cytoprotection (ATP) | PC12 HTT-Q103 induced, cytoprotection, ATP luminescence, 40 h | Potency, µM (titrated, usually from 56.4 µM), usual class: activators | actives 0.14% (n = 230,000) | AID 1471, 2008; further: nearly all actives have a fitted effect of over 45% in size
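Compounds were screened for protection of PC12 cells against cell death after tebufenozide induction (100 nM final) of mutant Huntingtin exon 1 (Q103) fused to GFP.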
HttQ103 aggreg: qHTS Multiplex Assay to Identify Dual Action Probes in a Cell Model of Huntington: Aggregate Formation (GFP) | PC12 HttQ103-GFP aggregates, Acumen cytometry, 40 h | Potency, µM (series often up to 46.1 µM), most hits filed as inhibitors | actives 1.1% (n = 220,000) | AID 1688, 2009; further: nearly all actives have a fitted effect of over 60% in size
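PC12 cells stably carrying ecdysone-inducible HTT exon 1 Q103–GFP were induced with tebufenozide (100 nM final) and treated with library compounds in titration. GFP aggregates in lysates were counted by laser scanning cytometry.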
IMPase Li cell: qHTS Assay for Identifying the Cell-Membrane Permeable IMPase Inhibitors: Potentiation with Lithium; CHO-M1 cells, IP1 TR-FRET (IP-One), carbachol + lithium; Potency, µM (titrated, usually from 59.4 µM), actives largely listed as inhibitors; actives 0.35% (n = 210,000); AID 1457, 2008;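 further: IP1 builds up when IMPase is blocked and the TR-FRET signal falls; nearly all actives have a fitted effect of over 50% in size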
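IP1 accumulation measured by competitive TR-FRET in lysed CHO-M1 cells after 30 min compound exposure at 37C, with a small lithium addition to potentiate weak responses. Hill-equation AC50 from ratio and donor-channel data.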
Lamin A splicing: qHTS Assay for Modulators of Lamin A Splicing. HeLa LMNA splicing GFP/RFP minigene ratio, 48 h. Potency, µM (titrated, usually from 46.1 µM), hits mostly inhibitors. actives 0.01% (n = 200,000); active means well fitted inhibition curve with a large enough effect in the signal ratio, with a control signal flat, not every such curve was filed as active; inconclusive means small, poorly fitted or top-dose-only effect, or effect the other way, or a change in a side signal; the % refers to the signal ratio
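Read-out is the ratio of GFP to DsRed2 object intensity, acquired by 488 nm laser-scanning cytometry on HeLa lamin A-EGFP minigene reporter cells. Compound incubation 48 hrs at 37 °C in Opti-MEM with 2% FBS; DMSO 0.5% final.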
A number is an active result; n = inactive; u = inconclusive; x = not tested or not shown; [ ] = remark or other dose. Hits are enriched below; roughly 1.6% of the tested compounds scored in any of these assays. Unless noted, the call rests on the fitted dose curve; in most records, active means well fitted curve in the direction sought with a large enough effect; inconclusive means small, poorly fitted or top-dose-only effect, or another doubt; inactive means no such curve, though single readings can be large; an effect the other way counts as inactive or inconclusive.

SMILES	NPSR antag	IMPase inh	HTT cytoprotect	HttQ103 aggreg	IMPase Li cell	Lamin A splicing
Nc1c(C(=O)NCc2ccco2)c2nc3ccccc3nc2n1CCN1CCCCC1	u	n	n	3.2µM	n	u
COc1ccc(-c2cc(-c3ccccc3)[n+](C)c(-c3ccccc3)c2)cc1	n	x	n[10 µM]	7.1µM	n	u
CC(C)CNC(=O)c1c(N)n(Cc2ccco2)c2nc3ccccc3nc12	10µM	n	n	n	n	n
Cc1ccc(N2C(=O)NC(=O)/C(=C\C=C\c3ccco3)C2=O)cc1	u	x	n[10 µM]	n[9.22 µM]	x	x
CC1CCN(S(=O)(=O)c2ccc(NN=C(C#N)C#N)cc2)CC1	10µM	n	n	16µM	n	n
Cc1c([C@@H](C)[C@H]2NC[C@H](C)C[C@@H]2O)ccc2c1C[C@@H]1[C@H]2CC=C2C[C@@H](O)CC[C@@]21C	x	x	n[10 µM]	x	x	x
C=C(C=O)C[C@@H]1C[C@H](O)C2OC3C[C@]4(C)OC5/C=C\CC6OC7C(CC=CCC6OC5CCCC4OC3CC2O1)OC1CC2OC3CC(=O)OC3C[C@@H](C)C[C@@]2(C)OC1C[C@@H]7C (some centres undefined)	0.79µM	x	n[10 µM]	u	x	x
O=C(Oc1c(Cl)cc(Cl)c2ccccc12)N1CCCCC1	u	n	n	n	n	n
C[C@@H]1O[C@H](O[C@H]2C[C@@H](O)[C@]3(CO)[C@H]4[C@H](O)C[C@]5(C)[C@@H](C6=CC(=O)OC6)CC[C@@]5(O)[C@H]4CC[C@]3(O)C2)[C@@H](O)[C@H](O)[C@H]1O	x	x	n	x	x	x
COc1cc2c(cc1OC)[C@]13CCN4CC5=CCO[C@@H]6CC(=O)N2[C@@H]1[C@H]6[C@@H]5C[C@H]43	x	x	n	x	x	x
Cc1cc(OC(=O)c2cccs2)c2c3c(c(=O)oc2c1)CCCC3	n	x	n[10 µM]	25µM	n	u
CN1C(=O)NC(=O)/C(=C\C=C\c2ccccc2[N+](=O)[O-])C1=O	10µM	x	n	u	n	u
COc1cc(CN2CCN(c3cc(C)ccc3C)CC2)ccc1O	n	n	n[0.074 µM]	10µM	n	u
O=C(COc1ccc2ccccc2c1)N1CCN(Cc2c[nH]c3ccccc23)CC1	n	n	n[10 µM]	10µM	n	u
CCCCCC[C@H]1C(=O)O[C@@H](C)[C@H](NC(=O)c2cccc(NC=O)c2O)C(=O)O[C@@H](C)[C@@H]1OC(=O)CC(C)C	x	x	n	x	x	x
O=C1NC(=O)N(Cc2ccccc2)C(=O)/C1=C/c1cnc(-c2ccccc2)nc1	10µM	x	n	n	n	x
COCCNC(=O)c1c(NC(=O)c2ccc(Br)o2)n(Cc2ccccc2)c2nc3ccccc3nc12	n	x	x	u	n	u
[Hg+][c]1ccccc1	x	x	n	3.2µM	x	x
CC(C)[C@@]1(NC(=O)[C@@H]2C=C3c4cccc5[nH]cc(c45)C[C@@H]3N(C)C2)O[C@]2(O)[C@H]3CCCN3C(=O)[C@H](Cc3ccccc3)N2C1=O	x	x	n[1.9 µM]	x	x	x
CC1(C)C(=O)C=C[C@@]2(C)C1CC(O)[C@]1(C)C2CC[C@@]2(C)C(c3ccoc3)OC(=O)C3O[C@]312 (some centres undefined)	x	x	0.79µM	x	n	x
c1ccc(CNc2c3c(nc4ccccc24)CCC3)cc1	n	x	n[10 µM]	4.5µM	x	x
CN1C[C@@H](CS(=O)(=O)N(C)C)C[C@H]2c3cccc4c3c(cn4C)C[C@@H]21	x	n	n[1.9 µM]	x	x	x
C[C@H]1CCC/C=C/C2C[C@H](O)CC2[C@H](O)/C=C/C(=O)O1 (some centres undefined)	n	x	x	2.8µM	n	u
COc1ccc2c(c1O)-c1cccc3c1[C@H](C2)N(C)CC3	x	n	n[1.9 µM]	x	x	x
Clc1ccc(C(c2ccc(Cl)cc2)n2cc[n+](CC(OCc3ccc(Cl)cc3Cl)c3ccc(Cl)cc3Cl)c2)cc1 (centres undefined)	13µM	x	x	x	n	u
SMILES	NPSR antag	IMPase inh	HTT cytoprotect	HttQ103 aggreg	IMPase Li cell	Lamin A splicing
CN[C@H]1[C@H](C)O[C@@H](O[C@@H]2C/C=C(/C)C/C(C)=C\C=C/CC[C@@H](C)CNC(=O)/C=C\C=C/[C@H]2C)C[C@@H]1O	x	x	n[10 µM]	x	x	x
Cc1cccc(N2C(=O)NC(=O)/C(=C/c3ccc([N+](=O)[O-])o3)C2=O)c1	n	x	n[10 µM]	u	n	n
N#CC(C#N)=NNc1ccc(S(N)(=O)=O)cc1	n	x	n[10 µM]	n[9.22 µM]	x	x
CC1CCC/C=C/C2CC(O)CC2C(O)/C=C/C(=O)O1 (centres undefined)	u	n	n	1µM	n	u
c1ccc(-c2ccccc2)cc1	x	x	n	x	n	x
CCN(CC)c1ccc(CN2CC=C(c3ccc(F)cc3)CC2)cc1	10µM	n	n	n[9.22 µM]	n	n
CC(C)CNC(=O)c1c(N)n(Cc2ccc3c(c2)OCO3)c2nc3ccccc3nc12	3.2µM	n	n	u	n	n
CC(C)c1ccc(C2N3CCCN23)cc1 (centres undefined)	n	x	x	n	n	n
C[C@@H]1O[C@@H](O[C@H]2C[C@@H](O)[C@]3(CO)[C@@H]4[C@@H](O)C[C@]5(C)[C@H](C6=CC(=O)OC6)CC[C@@]5(O)[C@H]4CC[C@@]3(O)C2)[C@H](O)[C@H](O)[C@@H]1O	x	x	n[1.9 µM]	x	x	x

Screening data (PubChem)
